From article PMC7862700, “An all-to-all approach to the identification of sequence-specific readers for epigenetic DNA modifications on cytosine”

Experiments:
Assay in all cases: DAPPL (digital affinity profiling via proximity ligation, sequencing); 10 mM Tris-HCl pH 7.5, 50 mM NaCl, 1 mM DTT, 4% glycerol, room temperature, 30 min; GST-TFs on glutathione beads, 16-mer random dsDNA library, 0.1% formaldehyde crosslink after washing; high values mean tight binding
FEV = biological target: T1, FEV (Homo sapiens, UniProt Q99581 1-238); settings: protein: recombinant; tags: N-terminal GST; dsDNA, one strand shown
T1 sequence: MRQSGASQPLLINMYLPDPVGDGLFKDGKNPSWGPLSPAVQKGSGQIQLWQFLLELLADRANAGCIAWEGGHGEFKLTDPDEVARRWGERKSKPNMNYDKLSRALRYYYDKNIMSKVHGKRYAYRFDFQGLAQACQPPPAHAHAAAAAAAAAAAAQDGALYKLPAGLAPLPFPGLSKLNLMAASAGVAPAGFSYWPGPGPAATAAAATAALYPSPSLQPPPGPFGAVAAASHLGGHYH
Outline: (§1)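 Binding signal is given per hexamer as its read frequency for a factor divided by its frequency in the tag-only sample. GST-fused human transcription factors were expressed in yeast, captured on glutathione beads, barcoded with DNA and pooled with that sample, then incubated with 200 nmole of a 16-mer random double-stranded DNA library in Tris/NaCl/DTT/glycerol buffer for 30 min at room temperature. The pools were then washed, crosslinked, proximity-ligated, amplified by PCR and sequenced on an Illumina NextSeq500.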

ETV5 = ETV5 (Homo sapiens, UniProt P41161 1-510); settings: protein: recombinant; tags: N-terminal GST; dsDNA, one strand shown
Outline: as §1

HSF1 = HSF1 (Homo sapiens, UniProt Q00613 1-529); settings: protein: recombinant; tags: N-terminal GST; chain copies: 3; dsDNA, one strand shown
Outline: as §1

SPIC = biological target: T2, SPIC (Homo sapiens, UniProt Q8N5J4 1-248); settings: protein: recombinant; tags: N-terminal GST; dsDNA, one strand shown
T2 sequence: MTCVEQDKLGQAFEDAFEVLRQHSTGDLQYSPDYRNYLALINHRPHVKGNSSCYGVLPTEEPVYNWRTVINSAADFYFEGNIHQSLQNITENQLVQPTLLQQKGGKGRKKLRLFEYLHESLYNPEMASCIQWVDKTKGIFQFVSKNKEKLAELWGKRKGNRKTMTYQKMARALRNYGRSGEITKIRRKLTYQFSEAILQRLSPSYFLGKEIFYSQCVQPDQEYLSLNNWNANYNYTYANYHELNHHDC
Outline: as §1

ELF4 = ELF4 (Homo sapiens, UniProt Q99607 1-663); settings: protein: recombinant; tags: N-terminal GST; dsDNA, one strand shown
Outline: as §1

ELK4 = biological target: T3, ELK4 (Homo sapiens, UniProt P28324-2 1-405); settings: protein: recombinant; tags: N-terminal GST; dsDNA, one strand shown
T3 sequence: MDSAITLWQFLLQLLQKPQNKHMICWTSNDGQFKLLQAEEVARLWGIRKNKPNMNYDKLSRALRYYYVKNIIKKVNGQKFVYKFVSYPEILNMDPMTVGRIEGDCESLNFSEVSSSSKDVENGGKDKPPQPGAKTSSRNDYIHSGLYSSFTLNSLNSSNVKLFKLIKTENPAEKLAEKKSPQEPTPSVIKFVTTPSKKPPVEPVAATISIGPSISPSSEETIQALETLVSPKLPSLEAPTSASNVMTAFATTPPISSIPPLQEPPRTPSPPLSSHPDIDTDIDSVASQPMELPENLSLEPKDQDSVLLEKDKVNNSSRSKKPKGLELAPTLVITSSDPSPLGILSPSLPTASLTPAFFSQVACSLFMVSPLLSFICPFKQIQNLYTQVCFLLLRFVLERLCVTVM
Outline: as §1

ETV2 = biological target: T4, ETV2 (Homo sapiens, UniProt O00321 1-342); settings: protein: recombinant; tags: N-terminal GST; dsDNA, one strand shown
T4 sequence: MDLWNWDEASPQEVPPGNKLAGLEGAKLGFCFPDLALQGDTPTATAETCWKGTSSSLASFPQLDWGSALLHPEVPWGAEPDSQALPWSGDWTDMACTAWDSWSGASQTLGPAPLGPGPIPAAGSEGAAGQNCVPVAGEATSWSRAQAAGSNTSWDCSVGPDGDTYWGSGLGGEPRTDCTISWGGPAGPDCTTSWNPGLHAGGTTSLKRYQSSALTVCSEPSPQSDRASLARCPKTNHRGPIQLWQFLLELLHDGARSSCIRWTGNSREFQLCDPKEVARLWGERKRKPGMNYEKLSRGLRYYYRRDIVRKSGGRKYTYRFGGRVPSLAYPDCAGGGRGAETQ
Outline: as §1

ELF3 = biological target: T5, ELF3 (Homo sapiens, UniProt P78545 1-371); settings: protein: recombinant; tags: N-terminal GST; dsDNA, one strand shown
T5 sequence: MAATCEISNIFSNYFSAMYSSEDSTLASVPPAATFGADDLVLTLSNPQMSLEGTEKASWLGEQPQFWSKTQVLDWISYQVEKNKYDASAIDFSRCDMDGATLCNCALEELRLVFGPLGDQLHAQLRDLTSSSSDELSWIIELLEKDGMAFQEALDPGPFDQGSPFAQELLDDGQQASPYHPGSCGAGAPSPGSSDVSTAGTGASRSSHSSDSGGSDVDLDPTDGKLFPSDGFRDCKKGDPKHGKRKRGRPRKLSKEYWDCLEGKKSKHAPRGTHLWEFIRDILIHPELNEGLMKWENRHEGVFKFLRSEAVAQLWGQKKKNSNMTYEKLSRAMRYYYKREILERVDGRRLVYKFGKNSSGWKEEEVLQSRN
Outline: as §1

CRX = CRX (Homo sapiens, UniProt O43186 1-299); settings: protein: recombinant; tags: N-terminal GST; dsDNA, one strand shown
Outline: as §1

ETV1 = ETV1 (Homo sapiens, UniProt P50549 1-477); settings: protein: recombinant; tags: N-terminal GST; dsDNA, one strand shown
Outline: as §1

Chain of HSF1 (Q00613 whole entry): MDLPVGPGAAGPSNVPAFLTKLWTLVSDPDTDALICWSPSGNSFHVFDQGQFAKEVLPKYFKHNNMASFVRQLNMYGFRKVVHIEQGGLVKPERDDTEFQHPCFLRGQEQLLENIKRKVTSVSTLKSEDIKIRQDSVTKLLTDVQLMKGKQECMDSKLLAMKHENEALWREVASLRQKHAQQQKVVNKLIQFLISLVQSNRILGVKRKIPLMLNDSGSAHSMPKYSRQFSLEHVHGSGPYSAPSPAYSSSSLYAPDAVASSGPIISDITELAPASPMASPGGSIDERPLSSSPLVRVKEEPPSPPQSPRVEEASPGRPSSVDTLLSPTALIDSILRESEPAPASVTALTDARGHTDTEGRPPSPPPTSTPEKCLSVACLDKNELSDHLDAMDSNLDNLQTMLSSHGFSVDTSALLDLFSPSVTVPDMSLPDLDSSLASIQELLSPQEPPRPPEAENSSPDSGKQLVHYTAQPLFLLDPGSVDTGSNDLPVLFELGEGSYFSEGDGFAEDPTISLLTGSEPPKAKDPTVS
Chain of ETV5 (P41161 whole entry): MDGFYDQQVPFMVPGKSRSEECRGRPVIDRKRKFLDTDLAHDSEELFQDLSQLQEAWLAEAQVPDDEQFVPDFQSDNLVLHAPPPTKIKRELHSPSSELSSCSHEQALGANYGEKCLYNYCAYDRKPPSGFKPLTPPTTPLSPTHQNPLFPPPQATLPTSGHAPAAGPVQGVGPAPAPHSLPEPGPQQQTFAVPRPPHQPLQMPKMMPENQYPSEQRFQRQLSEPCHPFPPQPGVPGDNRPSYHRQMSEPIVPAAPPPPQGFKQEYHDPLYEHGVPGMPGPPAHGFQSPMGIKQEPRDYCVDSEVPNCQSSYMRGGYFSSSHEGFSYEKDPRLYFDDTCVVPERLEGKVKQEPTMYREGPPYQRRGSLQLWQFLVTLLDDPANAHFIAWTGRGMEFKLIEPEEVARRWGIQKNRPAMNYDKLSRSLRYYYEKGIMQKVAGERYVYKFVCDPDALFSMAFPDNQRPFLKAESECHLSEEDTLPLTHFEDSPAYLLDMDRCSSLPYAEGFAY
Chain of ELF4 (Q99607 whole entry): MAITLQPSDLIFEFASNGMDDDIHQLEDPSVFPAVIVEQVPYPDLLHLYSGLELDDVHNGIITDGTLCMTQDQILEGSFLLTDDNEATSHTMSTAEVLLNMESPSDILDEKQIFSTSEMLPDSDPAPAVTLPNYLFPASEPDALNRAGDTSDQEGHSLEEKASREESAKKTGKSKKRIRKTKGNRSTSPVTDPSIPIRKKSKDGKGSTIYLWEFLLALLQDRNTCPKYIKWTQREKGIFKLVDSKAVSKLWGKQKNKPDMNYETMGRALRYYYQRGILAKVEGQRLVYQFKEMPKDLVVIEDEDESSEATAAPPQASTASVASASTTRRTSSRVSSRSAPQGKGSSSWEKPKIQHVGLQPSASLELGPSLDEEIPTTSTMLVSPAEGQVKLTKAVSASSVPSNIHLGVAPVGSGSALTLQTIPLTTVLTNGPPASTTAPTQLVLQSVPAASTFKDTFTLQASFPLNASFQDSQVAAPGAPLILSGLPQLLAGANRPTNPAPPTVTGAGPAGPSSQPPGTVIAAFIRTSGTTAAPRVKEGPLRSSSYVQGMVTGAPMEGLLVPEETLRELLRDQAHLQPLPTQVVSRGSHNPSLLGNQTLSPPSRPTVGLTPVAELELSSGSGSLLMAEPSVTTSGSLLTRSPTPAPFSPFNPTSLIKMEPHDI
Chain of CRX (O43186 whole entry): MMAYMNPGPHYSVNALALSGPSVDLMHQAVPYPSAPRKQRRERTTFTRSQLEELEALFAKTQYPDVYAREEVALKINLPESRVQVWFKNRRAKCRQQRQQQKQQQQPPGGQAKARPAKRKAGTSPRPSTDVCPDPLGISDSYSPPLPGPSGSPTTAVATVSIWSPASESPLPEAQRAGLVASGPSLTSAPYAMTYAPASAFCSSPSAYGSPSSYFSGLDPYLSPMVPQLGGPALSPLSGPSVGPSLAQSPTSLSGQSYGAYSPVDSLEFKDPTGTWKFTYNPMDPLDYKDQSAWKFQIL
Chain of ETV1 (P50549 whole entry): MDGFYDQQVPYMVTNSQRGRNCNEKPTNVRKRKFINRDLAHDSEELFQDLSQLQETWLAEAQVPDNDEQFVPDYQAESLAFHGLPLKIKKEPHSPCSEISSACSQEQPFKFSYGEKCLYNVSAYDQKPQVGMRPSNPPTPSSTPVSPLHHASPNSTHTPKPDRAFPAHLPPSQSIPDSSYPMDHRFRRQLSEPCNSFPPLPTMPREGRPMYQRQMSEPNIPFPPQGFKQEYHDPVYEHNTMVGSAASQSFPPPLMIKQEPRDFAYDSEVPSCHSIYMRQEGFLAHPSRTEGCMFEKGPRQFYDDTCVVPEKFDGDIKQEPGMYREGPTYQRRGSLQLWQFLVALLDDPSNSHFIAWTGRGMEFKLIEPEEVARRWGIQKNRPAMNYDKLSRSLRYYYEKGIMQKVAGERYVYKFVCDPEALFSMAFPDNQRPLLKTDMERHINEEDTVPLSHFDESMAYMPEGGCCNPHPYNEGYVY

Q: What does the source list for TACCCT?
A: binding signal (FEV): 1.29 fold enrichment (6-mer frequency, TF over GST control); binding signal (ETV5): 1.28 fold enrichment (6-mer frequency, TF over GST control); binding signal (HSF1): 1.28 fold enrichment (6-mer frequency, TF over GST control); binding signal (SPIC): 1.38 fold enrichment (6-mer frequency, TF over GST control); binding signal (ELF4): 1.44 fold enrichment (6-mer frequency, TF over GST control); binding signal (ELK4): 1.47 fold enrichment (6-mer frequency, TF over GST control); binding signal (ETV2): 1.35 fold enrichment (6-mer frequency, TF over GST control); binding signal (ELF3): 1.2 fold enrichment (6-mer frequency, TF over GST control); binding signal (CRX): 1.45 fold enrichment (6-mer frequency, TF over GST control); binding signal (ETV1): 1.35 fold enrichment (6-mer frequency, TF over GST control)
